The supplement of paper PMC11624193, “Coupling cellular drug-target engagement to downstream pharmacology with CeTEAM” (Nature Communications, 2024)
Where a name gives a salt, the structure may show the parent alone. A number with no mark means an inactive call.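 Rule for the calls: active = log2 fold change beyond 2 SD from the library mean after excluding viability outliers; inactive = within 2 SD.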

What follows are molecules tested against PARP1 L713F-nLuc biosensor (HCT116) (UniProt P09874) (assay: PARP1 L713F-nLuc/akaLuc ratio relative to DMSO control (biosensor stabilization) (fold change); higher = more PARP1 biosensor stabilization (target engagement / stabilizer), active = hit call of the paper). Details: stock concentration (mM; final µM = stock mM x 1): 10; 24 h.
Sequence of PARP1 L713F-nLuc biosensor (HCT116) (P09874 whole entry L713F, looked up): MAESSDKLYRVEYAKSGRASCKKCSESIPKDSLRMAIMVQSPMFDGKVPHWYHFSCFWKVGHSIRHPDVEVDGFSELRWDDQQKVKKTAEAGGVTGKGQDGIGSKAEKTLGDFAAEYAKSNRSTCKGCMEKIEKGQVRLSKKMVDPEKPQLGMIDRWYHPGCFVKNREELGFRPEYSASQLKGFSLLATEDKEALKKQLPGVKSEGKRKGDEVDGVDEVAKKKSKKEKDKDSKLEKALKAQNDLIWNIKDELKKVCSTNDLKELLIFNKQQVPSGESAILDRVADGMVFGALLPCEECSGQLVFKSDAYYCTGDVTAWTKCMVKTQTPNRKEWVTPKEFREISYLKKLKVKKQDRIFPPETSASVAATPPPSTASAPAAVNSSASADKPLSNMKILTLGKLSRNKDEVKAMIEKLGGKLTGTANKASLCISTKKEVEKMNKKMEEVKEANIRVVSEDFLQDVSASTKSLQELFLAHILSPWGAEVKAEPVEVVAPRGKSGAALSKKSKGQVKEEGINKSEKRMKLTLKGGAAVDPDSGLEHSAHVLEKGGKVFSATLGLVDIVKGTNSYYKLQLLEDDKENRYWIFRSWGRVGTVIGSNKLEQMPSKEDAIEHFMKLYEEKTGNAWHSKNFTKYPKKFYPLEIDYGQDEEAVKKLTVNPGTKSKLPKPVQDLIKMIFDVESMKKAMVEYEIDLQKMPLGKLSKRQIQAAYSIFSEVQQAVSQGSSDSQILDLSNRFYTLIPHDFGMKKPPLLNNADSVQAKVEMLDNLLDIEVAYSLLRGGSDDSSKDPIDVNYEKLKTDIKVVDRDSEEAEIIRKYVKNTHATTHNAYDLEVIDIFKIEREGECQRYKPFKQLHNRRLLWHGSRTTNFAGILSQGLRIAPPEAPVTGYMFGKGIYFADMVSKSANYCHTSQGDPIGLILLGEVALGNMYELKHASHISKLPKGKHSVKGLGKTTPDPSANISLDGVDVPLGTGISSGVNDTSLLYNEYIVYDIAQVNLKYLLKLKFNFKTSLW

Row | Structure (SMILES) | PARP1 L713F-nLuc/akaLuc ratio
1 | CC[C@@H](C(N)=O)N1CCCC1=O [Levetiracetam] | 1.19
2 | O=C(O)CNC(=O)C1C(=O)N(C2CCCCC2)C(=O)N(C2CCCCC2)C1=O [Daprodustat] | 0.831
3 | CC(C)=CCCC1=CC(=O)c2c(O)ccc(O)c2C1=O [Deoxyshikonin] | 0.834
4 | Cn1cc(C2=C(c3cn(C4CCN(Cc5ccccn5)CC4)c4ccccc34)C(=O)NC2=O)c2ccccc21 [Enzastaurin] | 0.72
5 | COc1c2c3c4c(c(OC)c(=O)c5c(O)cc(OC)c(c6c(OC)cc(O)c(c1=O)c63)c54)[C@@H](C(C)=O)[C@@](C)(O)C2 [Hypocrellin A] | 0.849
6 | CC(=O)O[C@H]1[C@H]2[C@@H](OC(=O)Cc3ccccc3)[C@@H](C)C[C@]2(OC(C)=O)C(=O)/C(C)=C/[C@@H]2[C@H](CC[C@@]13CO3)C2(C)C [Euphorbiasteroid] | 0.646
7 | CC(O)(CS(=O)(=O)c1ccc(F)cc1)C(=O)Nc1ccc(C#N)c(C(F)(F)F)c1 (stereo not drawn) [Bicalutamide] | 0.786
8 | COc1ccc2c(c1)C(c1ccc(Cl)cc1)=N[C@@H](CC(=O)O)c1nnc(C)n1-2 [I-BET762 carboxylic acid] | 0.834
9 | c1ccc([C@@H]2C[C@H]2NC2CCNCC2)cc1 [GSK-LSD1 (dihydrochloride)] | 0.955
10 | C[C@H](CCC(=O)O)C[C@H](C)C[C@H](C)C(=O)/C=C(\O)[C@H](C)C[C@H](C)C/C=C/[C@@H](C)[C@@H](O)[C@@H](C)[C@@H](O)C[C@@H]1CC[C@@](C)([C@H]2CC[C@@](C)([C@@H](C)O)O2)O1 [Ionomycin (calcium)] | 0.727
11 | Clc1ccc2c(N3CCNCC3)ccnc2c1 [7-Chloro-4-(piperazin-1-yl)quinoline] | 0.933
12 | C[C@@H]1C(=O)O[C@H]2[C@H](O)[C@@]34O[C@@H]5OC(=O)[C@H](O)[C@@]56[C@H](C(C)(C)C)[C@H](O)C(OC3=O)[C@]64[C@@]12O (stereo partly drawn) [Ginkgolide C] | 0.961
13 | CCc1c(C(=O)C(N)=O)c2c(OCC(=O)O)cccc2n1Cc1ccccc1 | 0.845
14 | CCN1CCN(C(=O)Cc2ccc(Nc3ncc(F)c(Nc4ccc(C(=O)Nc5ccccc5Cl)cc4)n3)cc2)CC1 | 1.15
15 | Cn1cc(C2=C(c3cn(C4CCN(Cc5ccccn5)CC4)c4ccccc34)C(=O)NC2=O)c2ccccc21 | 1.12
16 | CCCC(=O)O[C@@H]1[C@@H](C)[C@@]2(O)[C@@H](C=C(CO)C[C@]3(O)C(=O)C(C)=C[C@@H]23)[C@@H]2C(C)(C)[C@]12OC(=O)CCC [Phorbol 12,13-dibutyrate] | 1.36
17 | Cc1cc(O)cc(C)c1C=C1C(=O)N(Cc2ccccc2)C(=O)N(Cc2ccccc2)C1=O | 1.52

Row | Structure (SMILES) | PARP1 L713F-nLuc/akaLuc ratio
18 | O=C(NO)c1cnc(NC2(c3ccccc3)CCC(F)(F)CC2)nc1 | 5.69 (active)
19 | O=C(NO)c1cnc(NC2(c3cccc(F)c3)CCCCC2)nc1 | 0.756
20 | COCC1(CO)C(=O)C2CCN1CC2 (stereo not drawn) | 1.09
21 | c1cncc(C2Nc3ccccc3-n3cccc32)c1 (stereo not drawn) | 0.887
22 | COc1cc(C(=O)N2CC[C@@H](O)[C@@H](N)C2)cc2nc(-c3cc4ccccc4n3CC3CC3)n(C)c12 [GSK484 (hydrochloride)] | 1.09
23 | CC[C@@]1(O)C(=O)OCc2c1cc1n(c2=O)Cc2cc3ccccc3nc2-1 [Camptothecin] | 0.495
24 | CN(C)NC(=O)CCC(=O)O [Daminozide] | 0.786
25 | NCCCNCCSP(=O)(O)O [Amifostine] | 1.22
26 | O=C(O)CNC(=O)c1c(O)c2ccccc2n(Cc2ccccc2)c1=O | 1.76
27 | C/C=C(/C)C(=O)O[C@H]1[C@@H]2[C@H](C)C(=O)O[C@@H]2C[C@@H](C)[C@@H]2C=CC(=O)[C@]21C [Brevilin A] | 1.47
28 | C=C1C[C@@H]2[C@H](CC[C@]3(C)C(=O)CC[C@@H]23)[C@@]2(C)C=CC(=O)C=C12 [Exemestane] | 1
29 | COc1cc(C)[nH]c(=O)c1CNC(=O)c1c(C)n([C@H](C)C2CCOCC2)c2ccccc12 | 0.857
30 | CCC1(c2ccc(N)cc2)CCC(=O)NC1=O (stereo not drawn) [Aminoglutethimide] | 0.862
31 | COc1ccc2c(c[n+](C)c3c4cc5c(cc4ccc23)OCO5)c1OC [Chelerythrine (chloride)] | 0.843
32 | N[C@@H](CNC(=O)C(=O)O)C(=O)O [Dencichine] | 1.45
33 | CC[C@@H](C(=O)[C@@H](C)[C@@H](O)[C@H](C)[C@@H]1O[C@@H]([C@@H](CC)C(=O)O)CC[C@@H]1C)[C@H]1O[C@]2(C=C[C@@H](O)[C@]3(CC[C@@](C)([C@H]4CC[C@](O)(CC)[C@H](C)O4)O3)O2)[C@H](C)C[C@@H]1C [Salinomycin (from Streptomyces albus)] | 0.553
